In ChEMBL document CHEMBL3433997, “St. Jude Leishmania screening dataset” (2016):
Several values for one entry are separate records, joined by “and”; a condition that tells them apart may be missing. Equal entries are not always repeated.

Assays:
Format in all cases: functional
[1] = biological target: Solute carrier family 2, facilitated glucose transporter member 1 (Homo sapiens) (UniProt P11166); test: ST_JUDE_LEISH: Cytotoxicity at 2uM final concentration against transgenic Leishmania Mexicana promastigotes LmGLUT1 that are glucose transport deficient and complemented with the human glucose transporter GLUT1. Activity is measured by DNA content using SYBR green in vitro
Solute carrier family 2, facilitated glucose transporter member 1 (Homo sapiens), sequence (P11166 whole entry): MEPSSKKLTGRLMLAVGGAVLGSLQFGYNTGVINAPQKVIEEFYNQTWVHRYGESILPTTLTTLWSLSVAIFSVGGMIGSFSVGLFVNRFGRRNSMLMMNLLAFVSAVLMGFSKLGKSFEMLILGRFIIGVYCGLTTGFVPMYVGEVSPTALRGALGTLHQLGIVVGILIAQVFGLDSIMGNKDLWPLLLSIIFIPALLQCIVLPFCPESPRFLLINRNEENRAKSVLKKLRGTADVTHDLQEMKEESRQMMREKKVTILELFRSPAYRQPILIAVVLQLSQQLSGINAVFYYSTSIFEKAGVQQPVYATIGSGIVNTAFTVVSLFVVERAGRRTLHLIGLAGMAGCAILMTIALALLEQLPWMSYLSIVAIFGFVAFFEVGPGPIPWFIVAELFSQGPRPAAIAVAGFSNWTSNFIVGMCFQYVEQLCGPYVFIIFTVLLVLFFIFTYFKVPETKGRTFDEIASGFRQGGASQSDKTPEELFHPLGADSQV

[2] = biological target: Hexose transporter 1 (Plasmodium falciparum) (UniProt O97467); test: ST_JUDE_LEISH: Cytotoxicity at 2uM final concentration against transgenic Leishmania Mexicana promastigotes LmPfHT that are glucose transport deficient and complemented with the Plasmodium falciparum hexose transporter. Activity is measured by DNA content using SYBR green in vitro
[3] = biological target: Glucose transporter (Leishmania mexicana) (UniProt O61059); test: ST_JUDE_LEISH: Cytotoxicity at 2uM final concentration against transgenic Leishmania Mexicana promastigotes LmGT2 that are glucose transport deficient and complemented with the L. Mexicana glucose transporter 2. Activity is measured by DNA content using SYBR green in vitro

Work on `CCCCCC(C)C(C)c1cc(O)c2c3c(c(=O)oc2c1)CN(Cc1ccccc1)CC3` (centres undefined) yielded an inhibition [1] of 2.03%, an inhibition [2] of 0.04% and an inhibition [3] of -0.43%.
For `CCOC(=O)CCCN1C(=O)CN=C(c2ccccc2)c2cc(Cl)ccc21`, the inhibition [1] was -1.02%, the inhibition [2] was 0.13% and the inhibition [3] was 3.48%.
For `CC(=O)C1(c2ccccc2)CCN(CCC2(c3ccc(Cl)c(Cl)c3)CN(C(=O)C3CCCCC3)CCO2)CC1` (centres undefined), the inhibition [1] was 4.85%, the inhibition [2] was 2.27% and the inhibition [3] was 3.92%.
Work on `COc1ccc2[nH]cc(C3=CCN(Cc4ccccc4)CC3)c2c1` yielded an inhibition [1] of 3.41%, an inhibition [2] of 2.34% and an inhibition [3] of 2.21%.
For `O=C(/C=C/c1ccc(Cl)c(Cl)c1)N1CCC(CN2CCC(c3c[nH]c4ccc(NS(=O)(=O)c5cccs5)cc34)CC2)CC1`, the inhibition [1] was 6.53%, the inhibition [2] was 5.86% and the inhibition [3] was 5.21%.
With `CC(Cc1ccc(NC(=O)[C@@H](C)NCCc2cccc(Cl)c2)cc1)NCCc1cccc(Cl)c1` (some centres undefined) the inhibition [1] was 0.67%, the inhibition [2] was 2.55% and the inhibition [3] was 2.1%.
`O=C(/C=C/c1ccc(Cl)c(Cl)c1)NC1C2CCC1CC(CN1CCC(c3c[nH]c4ccccc34)CC1)C2` (centres undefined) was tested, and the inhibition [1] was 3.31%, the inhibition [2] was 4.24% and the inhibition [3] was 2.44%.
For `CCC(C)(C)NC(C)C(O)c1ccc(C(F)(F)F)cc1` (centres undefined), the inhibition [1] was -0.19%, the inhibition [2] was 0.51% and the inhibition [3] was -0.15%.
`CN(c1cc(NC(=O)c2cccs2)ccn1)C1CCN(Cc2cccc(C#N)c2)CC1` showed an inhibition [1] of 8.2%, an inhibition [2] of 9.92% and an inhibition [3] of 8.95%.
For `C=C[C@H]1CN2CC[C@H]1C[C@H]2[C@H](O)c1cc(-c2ccc(Cl)cc2)nc2ccc(OC)cc12`, the inhibition [1] was 1.16%, the inhibition [2] was 1.72% and the inhibition [3] was 1.31%.
With `O=C(c1cc(C(=O)NCc2ccc(Cl)cc2)c(=O)n(Cc2ccc(Cl)cc2)c1)c1cc(Cl)ccc1O` the inhibition [1] was -1%, the inhibition [2] was -1.29% and the inhibition [3] was 3.58%.
Molecule `OC(CNC12CC3CC(CC(C3)C1)C2)c1cccc(C(F)(F)F)c1` (centres undefined) has an inhibition [1] of -1.52%, an inhibition [2] of -1.19% and an inhibition [3] of -0.45%.
For `Brc1cnc(NC2=NCCN2)c(Br)c1`, the inhibition [1] was 2.63%, the inhibition [2] was 3.41% and the inhibition [3] was 3.27%.
`CCCN(CCC)CCOC(=O)C(OCC)(c1ccccc1)c1ccccc1` was tested, and the inhibition [1] was 1.8%, the inhibition [2] was 0.63% and the inhibition [3] was -0.33%.
With `O=C(NC1CCC(CN2CCC(c3c[nH]c4ccccc34)CC2)CC1)c1ccc(-c2cc(C(F)(F)F)ccc2Cl)o1` (centres undefined) the inhibition [1] was 4%, the inhibition [2] was 6.53% and the inhibition [3] was 3.83%.
With `CCCCCCC(C)c1cc(O)c2c(c1)OC(C)(C)c1ccncc1-2` (centres undefined) the inhibition [1] was 1.12%, the inhibition [2] was 0.89% and the inhibition [3] was -1.19%.
In the case of `Cc1ccc2[nH]cc(C3CCN(CC4CCC(NC(=O)/C=C/c5ccc(Cl)c(Cl)c5)CC4)CC3)c2c1` (centres undefined), the inhibition [1] is reported as 4.11% and 12%, the inhibition [2] is reported as 3.18% and 11.1% and the inhibition [3] is reported as -1.76% and 10.5%.
Molecule `CC(Cc1ccc(OCCOc2ccccc2)cc1)NCC(O)c1cccc(Cl)c1` (centres undefined) has an inhibition [1] of 0.57%, an inhibition [2] of 1.43% and an inhibition [3] of 1.19%.
Work on `O=C(c1cc(C(F)(F)F)cc(C(F)(F)F)c1)N1CCC(CCN2CCC3(CC2)C(=O)NCN3c2ccccc2)CC1Cc1ccc(Cl)c(Cl)c1` (centres undefined) yielded an inhibition [1] of 6.32%, an inhibition [2] of 10.7% and an inhibition [3] of 6.06%.
Molecule `CC(=O)Nc1ccc(OCCN(CC(C)C)c2ccc(C#N)c(C(F)(F)F)c2)c(Cl)c1` has an inhibition [1] of 3.54%, an inhibition [2] of 2.7% and an inhibition [3] of 2.53%.
Molecule `CC[C@H]1CN2CC[C@H]1C[C@H]2[C@H](O)c1cc(-c2cccc(C)c2)nc2ccc(OC)cc12` has an inhibition [1] of 3.99%, an inhibition [2] of 2.64% and an inhibition [3] of 4.03%.
`Cc1c(C)c2c(c(C)c1O)CC[C@@](C)(C(=O)NC1CCC(CN3CCC(c4c[nH]c5ccccc45)CC3)CC1)O2` (some centres undefined) showed an inhibition [1] of 6.35%, an inhibition [2] of 5.08% and an inhibition [3] of 3.01%.
Molecule `Cc1[nH]c2ccccc2c1C1=CCN(CCCCCC23CCCc4cccc(c42)NC3=O)CC1` (centres undefined) has an inhibition [1] of 2.18%, an inhibition [2] of 2.47% and an inhibition [3] of 3.51%.
In the case of `O=C(/C=C/c1ccc(Cl)c(Cl)c1)N1CCC(CN2C3CCC2CC(c2c[nH]c4ccccc24)C3)CC1` (centres undefined), the inhibition [1] is reported as 2.43%, the inhibition [2] is reported as 1.51% and the inhibition [3] is reported as 0.89%.
Molecule `O=C(NC1CCC(CN2CCC(c3c[nH]c4ccccc34)CC2)CC1)C1(O)c2ccccc2-c2ccccc21` (centres undefined) has an inhibition [1] of 1.4%, an inhibition [2] of 2.05% and an inhibition [3] of 2.03%.
Work on `C=C[C@H]1CN2CC[C@@H]1C[C@H]2[C@H](O)c1cc(-c2ccc(F)cc2)nc2ccc(OC)cc12` yielded an inhibition [1] of 6.56%, an inhibition [2] of 4.6% and an inhibition [3] of 3.68%.
`Cc1ccc(C)c(N2CCN(Cc3ccccc3O)CC2)c1` was tested, and the inhibition [1] was 0.11%, the inhibition [2] was 1.02% and the inhibition [3] was 2.41%.
Work on `O=C(CCCCCc1ccccc1)NC1CCC(CN2CCC(c3c[nH]c4ccccc34)CC2)CC1` (centres undefined) yielded an inhibition [1] of 0.89%, an inhibition [2] of -3.78% and an inhibition [3] of -1.29%.
`CN1CC=C(c2csc3ccc(NC(=O)Nc4ccc(-c5ccncc5)c(Cl)c4)cc23)CC1` gave an inhibition [1] of 0.03%, an inhibition [2] of -0.33% and an inhibition [3] of 0.2%.
`CC[C@H]1CN2CC[C@H]1C[C@H]2C(O)c1cc(OC)nc2ccccc12` (some centres undefined) showed an inhibition [1] of -0.41%, an inhibition [2] of 0.13% and an inhibition [3] of -0.23%.
`C/C=C1/CN2CC[C@H]1C[C@H]2[C@H](O)c1ccnc2ccc(O)cc12` was tested, and the inhibition [1] was -0.31%, the inhibition [2] was -1.31% and the inhibition [3] was -0.61%.
Work on `CC[C@H]1CN2CC[C@H]1C[C@H]2[C@H](O)c1cc(N2CCCC2)nc2ccc(OC)cc12` yielded an inhibition [1] of -0.2%, an inhibition [2] of -1.79% and an inhibition [3] of 0.03%.
With `O=C(CCc1ccco1)NC1CCN(CC2(c3ccc(Cl)cc3)CCC2)CC1` the inhibition [1] was 9.68%, the inhibition [2] was 8.13% and the inhibition [3] was 7.13%.
In the case of `Cc1[nH]c2cc(Cl)ccc2c1C1=CCN(CCN2CCOc3c(Br)cccc3C2=O)CC1`, the inhibition [1] is reported as 5.36%, the inhibition [2] is reported as 5.27% and the inhibition [3] is reported as 6.71%.
`COc1cccc(C=CC(=O)NC2CCC(CN3CCC(c4c[nH]c5ccccc45)CC3)CC2)c1OC` (centres undefined) was tested, and the inhibition [1] was 1.83%, the inhibition [2] was 2.37% and the inhibition [3] was 14.2%.
In the case of `CCOC(=O)c1c(CN2CCN(C)CC2)n(Cc2ccccc2)c2cc(Br)c(O)cc12`, the inhibition [1] is reported as 17.4%, the inhibition [2] is reported as 16.7% and the inhibition [3] is reported as 12.7%.
`CNCCN(C)C(=O)Oc1c(Cl)c(C)nc(C)c1-c1ccc(Oc2ccc(OC(F)(F)F)cc2)cc1` gave an inhibition [1] of 4.11%, an inhibition [2] of 4.04% and an inhibition [3] of 4.28%.
Work on `C[C@H](Cc1ccc(OCCCCCCOc2ccccc2)cc1)NC[C@@H](O)c1cc(Br)no1` yielded an inhibition [1] of 2.44%, an inhibition [2] of 0.72% and an inhibition [3] of -0.07%.
In the case of `Cc1ccc(CC(C)NCC(O)c2cccc(C(F)(F)F)c2)c(C)c1` (centres undefined), the inhibition [1] is reported as 1.64%, the inhibition [2] is reported as 0.6% and the inhibition [3] is reported as 0.75%.
`COc1ccc(OC)c(C=CC(=O)NC2CCC(CN3CCC(c4c[nH]c5ccccc45)CC3)CC2)c1` (centres undefined) gave an inhibition [1] of -2.94%, an inhibition [2] of -0.24% and an inhibition [3] of -0.07%.
`COc1ccc(C2CNCc3c2cc(OC)c(OC)c3Cl)cc1` (centres undefined) gave an inhibition [1] of 4.33%, an inhibition [2] of 4.69% and an inhibition [3] of -0.73%.
Work on `CCOC(=O)c1ccc(CC(C)NCC(O)c2cccc(C(F)(F)F)c2)cc1` (centres undefined) yielded an inhibition [1] of -2.26%, an inhibition [2] of -1.71% and an inhibition [3] of -0.87%.
`CC[C@H]1CN2CC[C@@H]1C[C@H]2[C@H](O)c1cc(-c2cc(Cl)cc(Cl)c2)nc2ccc(OC)cc12` gave an inhibition [1] of 2.83%, an inhibition [2] of 2.24% and an inhibition [3] of 1%.
